From PubChem
Hits are enriched below; roughly 1.6% of the tested compounds scored in any of these assays.
KCNQ2 inh: blocks the rat KCNQ2 potassium channel; O88943; CHO-K1 KCNQ2, FluxOR thallium flux, 20 min; hits give low values; B-score at 10 µM; actives 1.1% (n = 310,000);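 active = fluorescence ratio B-score at most minus 3 library SDs, with starting brightness B-score within 2 library SDs, cut at about -5.5 in these data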
KCNQ2 enhance: enhances the rat KCNQ2 potassium channel | O88943 | CHO-K1 KCNQ2, FluxOR thallium flux fluorescence; hits give high values | B-score at 10 µM | actives 0.54% (n = 310,000) | AID 2239;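 active = fluorescence ratio B-score at least 3 SD of library B-scores, with initial fluorescence B-score within 3 of them, cut at about 5.3 in these data; same plate scores as AID 2156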;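 also: B-score of peak minus minimum over baseline fluorescence ratio after K+ and Tl+ stimulus; positive B-score means potentiation of KCNQ2 with more thallium influx and brighter signal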
* marks the source's active call; other numbers are inactive results.

What do the screens show for `CC(C)NC(=O)c1ccc2c(c1)N(CC(=O)Nc1ccccc1F)C(=O)C(C)(C)O2`?
KCNQ2 inh: inactive; KCNQ2 enhance: 0.91

What do the screens show for `Cc1ccc(C)c(CSC2=NCCN2S(=O)(=O)c2ccccc2)c1`?
KCNQ2 inh: -6.27*; KCNQ2 enhance: -6.27

What do the screens show for `O=C(O)CCC(=O)NCCc1cccc(Cl)c1`?
KCNQ2 inh: inactive

Results for CCOC(=O)C1CCCN(C(=O)c2cc(-c3ccc(C)cc3)nc3ccccc23)C1 (configuration not stated) ?
KCNQ2 inh: -5.63*; KCNQ2 enhance: -5.63

How did CCC1CCCCN1C(=O)COc1ccc(F)cc1 (configuration not stated) do in these assays?
KCNQ2 inh: inactive; KCNQ2 enhance: 0.05

Results for O=C(CCCSc1nc2ccccc2c(=O)[nH]1)c1ccc(F)cc1 ?
KCNQ2 inh: inactive

Results for CC(C)CC1Nc2ccc(C(=O)NCCCN3CCOCC3)cc2NC1=O (configuration not stated) ?
KCNQ2 inh: inactive; KCNQ2 enhance: 0.44

How did COc1ccc(Cl)cc1NC(=O)CC1CCCC1 do in these assays?
KCNQ2 inh: inactive

Results for O=C(Nc1cccc(Cl)c1)c1cccc(N2C(=O)C3CC=CCC3C2=O)c1 (configuration not stated) ?
KCNQ2 inh: -6.03*; KCNQ2 enhance: -6.03

What do the screens show for `COc1ccc(C(CCN2CCCC(C)C2)c2c(OC)cc(OC)c3c(-c4ccccc4)cc(=O)oc23)cc1` (configuration not stated)?
KCNQ2 inh: -5.95*; KCNQ2 enhance: -5.95

What do the screens show for `COc1ccc(C(CNC(=O)COc2cc(C)c(Cl)c(C)c2)N2CCCCC2)cc1` (configuration not stated)?
KCNQ2 inh: -5.99*; KCNQ2 enhance: -5.99

Results for Cc1cccc(OCC(=O)Nc2ccccc2N2CCCC2)c1C ?
KCNQ2 inh: inactive

Results for CN(C)S(=O)(=O)c1cccc(NC(=O)c2ccc(COc3ccccc3)cc2)c1 ?
KCNQ2 inh: -5.84*; KCNQ2 enhance: -5.84

How did COc1ccc(-c2c[n+](CC(=O)c3ccccc3)c3n2CCCCC3)cc1 do in these assays?
KCNQ2 inh: inactive

Results for Cc1nn(-c2ccccc2)c(C)c1NC(=O)COc1ccc(Br)cc1Cl ?
KCNQ2 inh: inactive; KCNQ2 enhance: 0.01

How did COc1ccc(CCNC(=O)CSc2nc3[nH]ncc3c(=O)[nH]2)cc1OC do in these assays?
KCNQ2 inh: inactive

How did O=C(O)C(Cc1c[nH]c2ccccc12)N1C(=O)c2ccccc2C1=O (configuration not stated) do in these assays?
KCNQ2 inh: inactive

What do the screens show for `CC1(C)C2CCC1(C)C(OC(=O)CNc1ccccc1)C2` (configuration not stated)?
KCNQ2 inh: inactive

Results for COCOc1ccc(-c2oc3c(C/C=C(\C)CCC=C(C)C)ccc(O)c3c(=O)c2OCOC)c(OCOC)c1 ?
KCNQ2 inh: inactive; KCNQ2 enhance: 0.83

How did Cc1cccc(CSc2nnc(-c3cccs3)n2Cc2ccco2)c1 do in these assays?
KCNQ2 inh: -6.06*; KCNQ2 enhance: -6.06

Results for COc1ccc(/C(N)=N/OC(=O)Cc2cccs2)cc1 ?
KCNQ2 inh: -7.01*; KCNQ2 enhance: -7.01

Results for Cc1ccc(OC(C)C(=O)Nc2ccc(S(=O)(=O)N3CCOCC3)cc2)cc1 (configuration not stated) ?
KCNQ2 inh: inactive; KCNQ2 enhance: 0.38

Results for CCSC1(SCC)N=C(N)C2(C#N)C(c3ccc(F)cc3)C12C#N (configuration not stated) ?
KCNQ2 inh: -5.87*; KCNQ2 enhance: -5.87

Results for CC1=CC(C)(C)N(C(=O)CSc2nnc(N)s2)c2cc(C)c(C)cc21 ?
KCNQ2 inh: inactive; KCNQ2 enhance: 1.01

How did O=C(CSc1nnc(-c2ccncc2)n1Cc1ccccc1)NC1CCCc2ccccc21 (configuration not stated) do in these assays?
KCNQ2 inh: -5.75*; KCNQ2 enhance: -5.75

Results for CCc1ccc2c(CN3CCN(Cc4ccccc4)CC3)cc(=O)oc2c1 ?
KCNQ2 inh: inactive

How did CCOc1ccc2ccccc2c1/C=N/NC(=O)CNC(=O)c1ccccc1O do in these assays?
KCNQ2 inh: inactive

How did COC(=O)C1CCCN1C(=O)COc1ccc(Cl)cc1Br (configuration not stated) do in these assays?
KCNQ2 inh: inactive; KCNQ2 enhance: 14.8*

How did CCCCN(CC)CCCNC(=O)c1cn(-c2ccc(OC)cc2)c(=O)c2ccccc12 do in these assays?
KCNQ2 inh: inactive

Results for Cc1ccc(C)c(C(=O)CCC(=O)NCc2ccc(Cl)cc2)c1 ?
KCNQ2 inh: -5.95*; KCNQ2 enhance: -5.95

Results for CCOc1ccccc1C(=O)Nc1ccccc1C(N)=O ?
KCNQ2 inh: inactive; KCNQ2 enhance: 0.61
